These results are taken from PubChem BioAssay AID909 (National Center for Advancing Translational Sciences (NCATS), 2007).

The other results are listed elsewhere or left out. Inconclusive results are not listed. The source made the active and inactive calls. Calls come from the whole dose curve; as a rule, active = well fitted inhibition curve with a large enough effect in the main read-out, with a control signal flat; inconclusive = small, poorly fitted or top-dose-only effect, or a change in a side signal; inactive = no such curve, though single readings can be large or run the other way.

The target in this assay is Caspase-7 (Homo sapiens) (UniProt P55210). Nature of the assay: Concentration-Response Counterscreen for Redox Active Inhibitors of Caspase-7: Catalase. The following applies: Caspase-7 Ac-DEVD-AFC fluorescence rate, catalase buffer; series mostly up to 57.5 µM; activity, negative = inhibition: at the top concentration. From the text: NIH Molecular Libraries Screening Centers Network [MLSCN] NIH Chemical Genomics Center [NCGC] MLSCN Grant: 1 X01 MH078950-01 PI Name: Dr. James Wells, Dr. Enrique Perez-Paya, Dr.Janice Williams, Dr. Dennis Wolan, a person NCGC Assay Overview: The caspases (Cysteine Aspartyl Protease) comprise a related family of 14 dimeric proteases that are critical mediators of apoptosis (programmed cell death) and inflammation. The caspases represent an important class of drug targets for stroke, ischemia, cancer and inflammatory diseases. […] One goal of this project was to identify compounds that act as allosteric inhibitors via stabilizing the procaspase form of the enzyme. […] After initiation of the assay with substrate the plates were rapidly read using an automated robotic system (Kalypsys, Inc.) to maintain consistent timing. […]
Chain of Caspase-7 (Homo sapiens) (P55210 24-198 limits assumed): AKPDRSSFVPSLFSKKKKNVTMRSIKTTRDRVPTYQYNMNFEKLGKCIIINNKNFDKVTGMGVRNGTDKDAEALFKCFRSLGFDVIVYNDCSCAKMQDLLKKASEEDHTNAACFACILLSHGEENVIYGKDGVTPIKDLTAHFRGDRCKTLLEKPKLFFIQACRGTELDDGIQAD
Chain of Caspase-7 (Homo sapiens) (P55210 207-303 limits assumed): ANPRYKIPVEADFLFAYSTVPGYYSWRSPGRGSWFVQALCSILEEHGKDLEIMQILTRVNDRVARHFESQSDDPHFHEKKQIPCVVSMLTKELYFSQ
NCGC Assay Protocol Summary: Caspase 7 was prepared in buffer (50 mM HEPES pH 7.5, 50 mM KCl, 200 mM NaCl, 50 units/well catalase (from bovine liver, Sigma cat#100), 0.1% CHAPS) at a concentration of 66.6 nM and 3 uL was dispensed to all wells using black solid Kalypsys 1536-well plates. […] The plates were then exposed using 405 nm excitation/520 nm emission filters for 4 sec and read at 20 sec intervals for 3 min. […]
In general terms: A counterscreen serves to expose hits that act by an unwanted route or on another target.
As to `N#CC1=C(N)Oc2cc(O)ccc2C1C1CCCCC1` (configuration not stated), the Potency was 31.6 µM (active).

As for `CCN1C(=O)/C(=C2/Sc3ccccc3N2CCCS(=O)(=O)O)SC1=S`, the “activity, negative = inhibition” value was -22.9% (inactive).
